# Source: the supplement of paper PMC9135407
# Values joined by “and” are separate entries in the source; they are usually repeats but may differ in a detail not shown here. Identical values can stand only once. Counter-ions that a name gives are not always drawn. Among all 5,800 compounds or so, about 620 (11%) showed activity. The entries come from a sample that favours actives as a whole. A number with no mark means an inactive call.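 Rule for the calls: active = score above a cut-off or among the top three wells of a plate; in these data no inactive exceeds 0.85.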
# Test system: primary human hepatic stellate cells (donor 1)
# Experiment: scaled lipid accumulation score (0 = DMSO-like, 1 = nortriptyline-like); higher = stronger HSC inactivation (lipid re-accumulation), active = hit call of the paper
# Details: 48 h
# [1] = library stock concentration: 10 mM
# [2] = library stock concentration: 80 uM
# [3] = library stock concentration: 400 uM
# [4] = library stock concentration: 2 mM
# [5] = library stock concentration: 1 mM
# [6] = library stock concentration: 3.33 mM
# [7] = library stock concentration: 6.4 mM
smiles,measurement,setting,value
NC(=O)C1(N2CCCCC2)CCN(CCCC(=O)c2ccc(F)cc2)CC1,scaled lipid accumulation score,[1],≤ 0
O=C(CCCN1CCC(O)(c2cccc(C(F)(F)F)c2)CC1)c1ccc(F)cc1 [Trifluperidol 2HCl],scaled lipid accumulation score,library stock concentration: 4.9 mM,0.327
O=C(CCCN1CCC(O)(c2ccc(Cl)cc2)CC1)c1ccc(F)cc1 [Haloperidol HCl],scaled lipid accumulation score,library stock concentration: 5.3 mM,0.419
O=C(CCCN1CCC(O)(c2ccc(Br)cc2)CC1)c1ccc(F)cc1 [Bromperidol],scaled lipid accumulation score,,0.632
same,scaled lipid accumulation score,library stock concentration: 4.8 mM,0.429
O=C(CCCN1CCC(O)(c2ccc(Cl)cc2)CC1)c1ccc(F)cc1 [Haloperidol],scaled lipid accumulation score,[1],1.12 (active)
Cl.O=C(CCCN1CCC(O)(c2cccc(C(F)(F)F)c2)CC1)c1ccc(F)cc1 [Trifluperidol hydrochloride],scaled lipid accumulation score,[1],0.88 (active)
O=C(CCCN1CCC(O)(c2ccc(Cl)cc2)CC1)c1ccc(F)cc1 [Haloperidol hydrochloride],scaled lipid accumulation score,[1],0.78
COc1ccc(C2(CNC(=O)c3ccc(NC(=O)c4ccco4)cc3)CCOCC2)cc1,scaled lipid accumulation score,[2],≤ 0
same,scaled lipid accumulation score,[3],≤ 0
same,scaled lipid accumulation score,[4],≤ 0
same,scaled lipid accumulation score,[1],≤ 0
CCCCC[C@H](O)/C=C/[C@@H]1[C@@H](C/C=C\CCCCO)[C@@H](O)C[C@H]1O [Prostaglandin F2.alpha. Alcohol],scaled lipid accumulation score,[5],≤ 0
"CCCn1c(=O)c2[nH]c(-c3ccc(S(=O)(=O)O)cc3)nc2n(CCC)c1=O [1,3-Dipropyl-8-p-sulfophenylxanthine]",scaled lipid accumulation score,[1],0.108
CC1=C(C(=O)OC(C)C)C(c2cccc([N+](=O)[O-])c2)C(C(=O)OC2CN(C(c3ccccc3)c3ccccc3)C2)=C(N)N1 (stereo unspecified) [Azelnidipine],scaled lipid accumulation score,[6],0.061
same,scaled lipid accumulation score,[1],0.189
O=C(CCC/C=C\C[C@@H]1[C@@H](/C=C/[C@@H](O)CCc2ccccc2)[C@H](O)C[C@@H]1O)NC(CO)CO [17-phenyl trinor Prostaglandin F2.alpha. serinol amide],scaled lipid accumulation score,[5],0.062
COc1cc(NC(=O)c2ccccn2)ccc1Cl,scaled lipid accumulation score,[6],≤ 0
same,scaled lipid accumulation score,[1],≤ 0
COc1ccc(NC(=O)c2cc(OCCCN(C)C)nn2Cc2ccccc2)cc1.Cl [CFM 1571 hydrochloride],scaled lipid accumulation score,[1],1.11 (active)
COCCOc1nc(-c2ccc(Cl)c(Cl)c2)n(-c2ccc(NC(=O)CCl)cc2)n1 [MI-2 (MALT1 inhibitor)],scaled lipid accumulation score,[6],0.584
same,scaled lipid accumulation score,[1],0.62
O=C(O)CCC/C=C\CC1C(O)CC(O)C1/C=C/C(O)COc1cccc(Cl)c1 (stereo unspecified),scaled lipid accumulation score,[1],≤ -0.001
O=C(O)CCC/C=C\CC1C(O)CC(O)C1/C=C/C(O)COc1cccc(Cl)c1 (stereo unspecified) [Cloprostenol],scaled lipid accumulation score,[5],≤ -0.021
CC1CC(OC(=O)C(O)c2ccccc2)CC(C)(C)N1C (stereo unspecified) [Eucatropine hydrochloride],scaled lipid accumulation score,,≤ 0
same,scaled lipid accumulation score,library stock concentration: 6.1 mM,≤ -0.001
same,scaled lipid accumulation score,[1],≤ 0
CC1O[C@H](O[C@]2(O[C@H]3CC[C@@]4(C)C(=CC[C@H]5[C@@H]6C[C@H]7[C@H]([C@H](C)[C@H]8CC[C@H](C)CN87)[C@@]6(C)CC[C@@H]54)C3)C[C@@H](O[C@@H]3OC(CO)[C@@H](O)[C@@H](O)C3O)[C@@H](O)C(CO)O2)C(O)[C@@H](O)[C@H]1O (stereo partly drawn) [Solanine alpha],scaled lipid accumulation score,,≤ 0
CNC(=C[N+](=O)[O-])NCCSCc1ccc(CN(C)C)o1 [Ranitidine hydrochloride],scaled lipid accumulation score,,≤ 0
same,scaled lipid accumulation score,[1],≤ 0 and ≤ -0.006
CNC(=C[N+](=O)[O-])NCCSCc1ccc(CN(C)C)o1 [Ranitidine HCl],scaled lipid accumulation score,[7],≤ 0
Cc1ccc(NC(=O)NCCSCc2ccc(CN(C)C)o2)cc1Cl,scaled lipid accumulation score,[1],0.931 (active)
CNC(=C[N+](=O)[O-])NCCSCc1ccc(CN(C)C)o1 [Ranitidine],scaled lipid accumulation score,[6],≤ 0
same,scaled lipid accumulation score,[7],≤ 0
same,scaled lipid accumulation score,[1],0.049 and ≤ 0
Cc1cc(NC(=O)c2cccc(NC(=O)C=CCN(C)C)c2)ccc1Nc1nccc(-c2cccnc2)n1,scaled lipid accumulation score,[6],1.08 (active)
same,scaled lipid accumulation score,[1],1.02 (active)
CN(C)C/C=C/C(=O)Nc1ccc(C(=O)Nc2cccc(Nc3ncc(Cl)c(-c4c[nH]c5ccccc45)n3)c2)cc1,scaled lipid accumulation score,[2],0.587
same,scaled lipid accumulation score,[3],0.669
same,scaled lipid accumulation score,[4],0.638
same,scaled lipid accumulation score,[1],0.41
CN(C)C/C=C/C(=O)Nc1ccc(C(=O)Nc2cccc(Nc3nccc(-c4cccnc4)n3)c2)cc1,scaled lipid accumulation score,[1],1.15 (active)
CN(C)C/C=C/C(=O)Nc1cccc(Nc2ncc3c(n2)N(C)c2ccccc2C(=O)N3C)c1,scaled lipid accumulation score,[2],≤ -0.009
same,scaled lipid accumulation score,[3],0.1
same,scaled lipid accumulation score,[4],0.846
same,scaled lipid accumulation score,[1],0.566
